EBV gp42 inh: inhibitors of Epstein-Barr virus glycoprotein 42 | inhibition, % (tested at 21.74 µM) | Fluorescence polarization binding assay, mP read-out | 220,000 compounds, 0.42% hits | AID 1085; in the data active means inhibition above about 50%
LANA DNA inh: KSHV C-LANA DNA binding inhibition | MBP-C-LANA/FAM-LBS DNA binding, fluorescence polarization | 340,000 compounds, 0.078% hits | AID 504423 | inhibition, % at 9 µM;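 active means highest replicate inhibition at or above 60% at 9 µM, even if other replicates fall short; inactive means all replicates below 60% inhibition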;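 further: 0% = neutral control wells and 100% = 4 µM acridine orange control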
RTF Ca sens inh: cardiac RTF calcium desensitization | P19429+P45379 | IANBD-labeled cardiac RTF, Ca2+ fluorescence | inhibition, % at 7.15 µM | 340,000 compounds, 0.12% hits;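 active means inhibition above the mean inhibition of all tested compounds plus 3 SD, cut at about 17% in these data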;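 further: assay run at fixed EC70 calcium of 1.6 mM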
E coli Lon inh: inhibits E. coli Lon protease; inhibition, % at 7.94 µM; AID 602123; purified E. coli Lon protease, fluorescence polarization; 360,000 compounds, 0.42% hits; P0A9M0; in the data active means inhibition above about 13%, passing the limit was not always enough;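 further: 0% = enzyme with probe and DMSO and 100% = no enzyme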
cardiac RTF act: increases calcium sensitivity of human cardiac regulated thin filaments; P19429+P45379; IANBD-labeled TnC RTF fluorescence at EC20 calcium; 0% EC20 calcium, 100% full calcium; activation, % at 7.2 µM; 340,000 compounds, 0.24% hits;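 active means activation above the mean over all tested compounds plus 3 SD, cut at about 30% in these data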;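 further: rise in fluorescence read as greater calcium sensitivity of cardiac thin filaments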
Keap1 Nrf2 FP: inhibitors of human Keap1-Nrf2 protein-protein interaction | Keap1 Kelch-Nrf2 peptide fluorescence polarization, 1536-well | 340,000 compounds, 0.15% hits | AID 504523 | inhibition, % at 9.4 µM | Q14145; in the data active means inhibition above about 12%;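 further: human Keap1 Kelch domain with fluorescein labeled Nrf2 9mer peptide probe; 0% = neutral control wells and 100% = peptide positive control; higher means more block of Keap1 binding to Nrf2 peptide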
Target sequence (Q14145 whole entry, looked up, the tested form may be a part): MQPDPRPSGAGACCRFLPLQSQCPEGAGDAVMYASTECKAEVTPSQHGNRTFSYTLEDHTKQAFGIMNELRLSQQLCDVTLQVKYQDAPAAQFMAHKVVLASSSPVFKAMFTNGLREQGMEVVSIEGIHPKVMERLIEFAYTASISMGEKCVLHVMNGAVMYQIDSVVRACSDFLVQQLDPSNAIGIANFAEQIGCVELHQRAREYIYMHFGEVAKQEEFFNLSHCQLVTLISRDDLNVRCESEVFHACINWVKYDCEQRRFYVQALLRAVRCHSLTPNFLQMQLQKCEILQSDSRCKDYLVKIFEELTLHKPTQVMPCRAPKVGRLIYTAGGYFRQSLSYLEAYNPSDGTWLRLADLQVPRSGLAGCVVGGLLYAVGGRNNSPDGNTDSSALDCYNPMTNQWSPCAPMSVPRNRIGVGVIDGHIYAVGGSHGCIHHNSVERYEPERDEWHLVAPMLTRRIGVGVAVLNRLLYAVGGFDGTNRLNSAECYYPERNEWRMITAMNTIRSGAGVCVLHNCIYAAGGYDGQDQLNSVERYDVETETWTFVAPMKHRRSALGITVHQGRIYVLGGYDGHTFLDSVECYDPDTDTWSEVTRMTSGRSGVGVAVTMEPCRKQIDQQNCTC
RTF inh confirm: confirmation of inhibitors of cardiac thin filament calcium sensitivity. shares compounds with RTF Ca sens inh. reconstituted cardiac thin filaments, calcium sensitivity fluorescence. inhibition, % at 7.15 µM. 360 compounds, 8% hits. AID 504635; in the data active means inhibition above about 18%
* marks the source's active call; other numbers are inactive results. Shown are actives, neighbours in structure and some others; about 0.98% of the full set was active somewhere.

How did COc1cccc(CNc2nc3cc(-c4cccc(C(F)(F)F)c4)sc3c(=O)n2C)c1 do in these assays?
E coli Lon inh: 2.9

What do the screens show for `Cc1ccc(N2CC(C(=O)N3CCN(c4ccccc4)CC3)CC2=O)cc1` (configuration not stated)?
EBV gp42 inh: -12.6; LANA DNA inh: 0.8; RTF Ca sens inh: 17.0*; E coli Lon inh: 5.0; cardiac RTF act: 3.7; Keap1 Nrf2 FP: 0.0; RTF inh confirm: -3.8

Results for CC1(C)CC(=O)C(Sc2ccccc2)=C(O)C1 ?
EBV gp42 inh: -12.7; LANA DNA inh: 1.9; RTF Ca sens inh: 56.3*; E coli Lon inh: -8.0; cardiac RTF act: 2.3; Keap1 Nrf2 FP: -2.1; RTF inh confirm: 1.1

What do the screens show for `O=[N+]([O-])c1cc([N+](=O)[O-])c2oc(-c3ccccc3)c(Br)c2c1O`?
LANA DNA inh: 3.7; RTF Ca sens inh: 27.2*; E coli Lon inh: -1.1; cardiac RTF act: -30.1; Keap1 Nrf2 FP: -2.4; RTF inh confirm: 11.8

How did CCOc1ccc(NS(=O)(=O)c2ccc3c(c2)N(C(C)=O)CCS3)cc1 do in these assays?
LANA DNA inh: -0.6; RTF Ca sens inh: 77.4*; E coli Lon inh: -4.1; cardiac RTF act: 0.4; Keap1 Nrf2 FP: -6.2; RTF inh confirm: -2.3

How did c1coc(CNC2CCCCCCC2)c1 do in these assays?
EBV gp42 inh: 8.4; LANA DNA inh: -0.8; RTF Ca sens inh: 18.2*; E coli Lon inh: -6.6; cardiac RTF act: 2.4; Keap1 Nrf2 FP: -1.7; RTF inh confirm: -5.4

How did Cn1c(NC(=O)c2ccc(S(=O)(=O)N3CCCCC3)cc2)cc(=O)n(C)c1=O do in these assays?
EBV gp42 inh: -13.7; LANA DNA inh: -0.9; RTF Ca sens inh: 17.0*; E coli Lon inh: 0.5; cardiac RTF act: 0.7; Keap1 Nrf2 FP: -1.5; RTF inh confirm: 1.6

What do the screens show for `COCCNc1oc(/C=C/c2ccccc2OC)nc1S(=O)(=O)c1ccccc1`?
LANA DNA inh: -0.9; RTF Ca sens inh: 18.1*; E coli Lon inh: 0.8; cardiac RTF act: 0.2; Keap1 Nrf2 FP: -3.2; RTF inh confirm: 7.9

How did Cc1ccc2c(Cl)cc(Cl)c(OCC(=O)NC(=O)NCc3ccco3)c2n1 do in these assays?
EBV gp42 inh: -24.1; LANA DNA inh: 2.0; RTF Ca sens inh: -17.4; E coli Lon inh: -1.3; cardiac RTF act: -0.3; Keap1 Nrf2 FP: -9.1

How did O=C(NCC(c1cccs1)N1CCOCC1)c1ccc([N+](=O)[O-])cc1 (configuration not stated) do in these assays?
EBV gp42 inh: -2.1; LANA DNA inh: 3.1; RTF Ca sens inh: 17.4*; E coli Lon inh: 0.7; cardiac RTF act: -4.7; Keap1 Nrf2 FP: -0.4; RTF inh confirm: -3.5

Results for CCCS(=O)(=O)NC(=O)C1(C)CCN(C(=O)/C=C/c2ccccc2)C1 (configuration not stated) ?
E coli Lon inh: -5.1

How did CC(=O)c1cccc(NC(=O)C2CC(=O)N(C3CCCC3)C2)c1 (configuration not stated) do in these assays?
LANA DNA inh: -0.9; RTF Ca sens inh: 1.4; E coli Lon inh: 9.7; cardiac RTF act: -0.4; Keap1 Nrf2 FP: -4.1

What do the screens show for `Cn1c(SCC(=O)N2c3ccccc3Sc3ccccc32)nc2ccccc21`?
EBV gp42 inh: -4.9; LANA DNA inh: 0.4; RTF Ca sens inh: 18.9*; E coli Lon inh: 7.4; cardiac RTF act: 6.1; Keap1 Nrf2 FP: -3.0; RTF inh confirm: -5.3

What do the screens show for `O=c1c(OCc2ccccc2)cccn1Cc1ccccc1`?
E coli Lon inh: -12.2

How did Cc1ccc(NC(=O)COC(=O)C2CCC2)cc1S(=O)(=O)N1CCOCC1 do in these assays?
LANA DNA inh: -0.6; RTF Ca sens inh: -8.0; E coli Lon inh: -3.7; cardiac RTF act: 2.6; Keap1 Nrf2 FP: -4.9

Results for COc1ccc2occ(C(=O)c3coc4ccc(O)c(CN(C)C)c34)c2c1 ?
EBV gp42 inh: 2.8; LANA DNA inh: 1.8; RTF Ca sens inh: -7.5; E coli Lon inh: 2.7; cardiac RTF act: 1.0; Keap1 Nrf2 FP: 3.1

Compound activity (PubChem BioAssay)
